Measles inh: inhibitors of measles virus growth in infected cells. z-score (no concentration beside the values). infected Vero cells, GFP fluorescence, 64 h; stronger effect = lower value. 0.1% of 33,000 active. AID 745; in the data active = z-score below about -3
The depositor's hits bear a star. Shown is part of a subset that was picked to be rich in hits.

SMILES	Measles inh
CSc1ccc(C=Cc2nc3ccccc3c(=O)n2-c2ccc(Cl)cc2)cc1	-0.16
CCOc1ccc(C2NC(=S)NC(c3ccc(OCC)c(OC)c3)C23C(=O)NC(=O)NC3=O)cc1OC (stereo unspecified)	0.18
Cc1ccc(-n2c(C=Cc3ccccc3)nc3ccccc3c2=O)c(C)c1	-0.69
Cc1ccc(-n2c(C=Cc3cccc(F)c3)nc3ccccc3c2=O)c(C)c1	-3.2*
COc1ccc(C=Cc2nc3ccccc3c(=O)n2-c2ccc(C)cc2C)cc1	0.2
